# Screening data (PubChem)
# A selection: hits, their analogues and other compounds. The true share with any hit is near 15%.
# HCV inhibitor: qHTS Assay for Inhibitors of Hepatitis C Virus (HCV). Huh7.5.1 HCVcc-Cre infection, luciferase reporter, 44 h. Potency, µM (series often up to 41.8 µM), for inactives: at the highest dose activity change, negative = inhibition, usual class: inhibitors. hit rate 3.4% among 340,000. AID 651820, 2012; further: potency means the concentration at half of the fitted maximal effect; on the % scale 0 is the no-effect control and ±100 the full control effect
#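 Cells seeded at 1,000/well and cultured 4 h, then compounds added followed by HCVcc-Cre virus (~0.5 moi). After 44 h further culture, luciferase substrate was added, plates held 15 min at room temperature, and luminescence read for 15 sec.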
# Pf growth 96h: Primary qHTS for delayed death inhibitors of the malarial parasite plastid, 96 hour incubation. Potency, µM (series often up to 28.7 µM), for the others: top-dose activity change, negative = inhibition, usual class: inhibitors. P. falciparum luciferase reporter growth, 96 h. AID 504834, 2011. hit rate 6.9% among 320,000; further: potency means the concentration at half of the fitted maximal effect; on the % scale 0 is the no-effect control and ±100 the full control effect
#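 Erythrocytes infected with luciferase-expressing P. falciparum were dispensed at 2% hematocrit and 0.05% parasitemia (final), then incubated with compounds 96 hours at 37 C in 5% CO2. Luminescence after detection reagent addition reported growth.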
# HCMV antiviral: qHTS Assay for inhibitors of the human cytomegalovirus (HCMV); hit rate 4.5% among 410,000; activity change, negative = inhibition, % at 57.5 µM; HFF cells, HCMV-luciferase reporter, 72 h; hits give low values; in the data active means activity change below about -60%; inconclusive means no clear call, values can overlap the other calls; inactive means above about -39%; further: on the % scale 0 is the no-effect control and ±100 the full control effect
#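 Steps: HFFs plated, 16 h 37C; compounds added; HCMV-luciferase added to MOI 1 PFU/cell; 72 h 37C; OneGlo reagent, 5 min room temperature; luminescence read, normalized to controls.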
# Pf growth 48h: Primary qHTS for delayed death inhibitors of the malarial parasite plastid, 48 hour incubation. hit rate 5.9% among 310,000. Potency, µM (titrated, usually from 28.7 µM), for inactives: at the highest dose activity change, negative = inhibition, usual class: inhibitors. P. falciparum luciferase growth in erythrocytes, 48 h; further: potency means the concentration at half of the fitted maximal effect; on the % scale 0 is the no-effect control and ±100 the full control effect
#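 Firefly luciferase activity from engineered P. falciparum reports growth; inhibitors lower the luminescent signal. Cultures contained 2% hematocrit erythrocytes at 0.1% final parasitemia.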
# SARS PLpro yeast: qHTS of Yeast-based Assay for SARS-CoV PLP; S. cerevisiae expressing SARS-CoV PLpro, growth rescue; hit rate 0.19% among 330,000; Potency, µM (highest dose often 32.9 µM), inactives show top-dose activity, positive = growth rescue, actives largely listed as activators; AID 485353, 2010; calls by dose curve; further: potency means the concentration at half of the fitted maximal effect; 0% is about no effect; nearly all actives have a fitted effect of over 55% in size
# Sm TGR inh: qHTS Assay for the Inhibitors of Schistosoma Mansoni Peroxiredoxins; Potency, µM (doses to about 114 µM), without a hit: top-dose activity change, negative = inhibition, actives largely listed as inhibitors; hit rate 3% among 360,000; AID 485364, 2010; purified TGR, DTNB reduction, TNB absorbance 405 nm; further: potency means the concentration at half of the fitted maximal effect; on the % scale 0 is the no-effect control and ±100 the full control effect; nearly all actives have a fitted effect of over 60% in size
#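 TGR 20 nM + NADPH 100 uM (dispensed conc.), cpd preinc 15 min RT; start with NADPH (500 uM addition) then DTNB (15 mM addition). Kinetic TNB absorbance, 405 nm filter. Four-parameter Hill fit across titration.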
# Numbers without * were called inactive; u = inconclusive; x = no result given; [ ] = remark or other dose. Unless noted, the call rests on the fitted dose curve; in most records, active means well fitted curve in the direction sought with a large enough effect; inconclusive means small, poorly fitted or top-dose-only effect, or another doubt; inactive means no such curve, though single readings can be large; an effect the other way counts as inactive or inconclusive.
SMILES,HCV inhibitor,Pf growth 96h,HCMV antiviral,Pf growth 48h,SARS PLpro yeast,Sm TGR inh
CCN1CCCC1CNCc1ccccc1OCc1ccc(F)cc1 (centres undefined),u,x,-7.9,10.4µM*,-3.3%,-14.3%
COC(=O)c1cc2c(ccn2-c2ccc(F)cc2)n1CC(=O)N1CCN(C(=O)c2ccco2)CC1,-29.9%,11.9%,0.0,u,4.5%,-7.3%
O=C(COc1ccc(C(=O)c2ccccc2)cc1)Nc1cccnc1,6.31µM*,u,-37.8,-5.5%,-4.9%,10.5%
COc1cccc2c1cc1c(=O)n(CC(=O)N3CCN(c4cccc(C(F)(F)F)c4)CC3)nc(C)n12,x,x,12.6,x,x,0.4%
CS(=O)(=O)N(CC(=O)N1CCCCCC1)c1cccc(Br)c1,10.9%,11.7µM*,16.9,6.3%,-1.0%,-1.1%
Cc1ccc(NC(=O)c2sc(=S)n(-c3cc(C)ccc3F)c2N)cc1,4.8%,30.7%,-62.6*,1.3%,-5.6%,-4.4%
CC(=O)Nc1ccc(C(=O)N(C)C(C(=O)Nc2ccc(C)cc2)c2ccccn2)cc1 (centres undefined),25.7%,-22.4%,-62.7*,-13.1%,-0.8%,-4.1%
CC(=O)CCc1c(C)[nH]c2ccccc2c1=O,5.4%,x,94.3,-20.4%,-7.1%,-2.7%
Cc1cc2ccccc2n2c(SCC(=O)Nc3cccc(C(F)(F)F)c3)nnc12,x,x,-3.8,x,x,0.0%
COc1ccc(Cn2c(=O)n(Cc3ccco3)c(=N)c3c4c(sc32)COC(C)(C)C4)cc1,12.6µM*,13.1µM*,-24.5,5.86µM*,-7.0%,-2.6%
COc1ccc(N2C(=O)C(CC(N)=O)N(NC(=O)CCc3ccccc3)C2=O)cc1 (centres undefined),-11.9%,u,-11.6,8.6%[5.75 µM],0.9%,5.2%
COc1ccccc1-c1cccc([C@@H]2C[C@H]3[C@H](CON3C)CN2C(=O)CCc2ccccc2)c1,u,x,2.2,x,x,x
CCOC(=O)COc1ccc(C2C(C(=O)OC)=C(C)NC3=C2C(=O)c2ccccc23)cc1Cl (centres undefined),x,x,-101.8*,x,x,5.8%
NS(=O)(=O)c1ccc(CNC(=O)/C=C/c2ccco2)cc1,32.4%,11.8%,0.0,2.7%,1.4%,1.58µM*
C[C@@H]1CCCCO[C@@H](CN(C)Cc2ccc(Cl)c(Cl)c2)[C@@H](C)CN([C@H](C)CO)C(=O)c2cc(NC(=O)CCC(F)(F)F)ccc2O1,x,x,-60.5*,x,x,x
CC(C)c1ccc2oc(=O)cc(CN3CCN(c4ccccc4)CC3)c2c1,-6.9%,u,-33.7,13.1µM*,-1.8%,-26.3%
CC(C)OC(=O)CSc1nnc2c(n1)[nH]c1ccc(F)cc12,-26.0%,13.1µM*,-88.0*,5.86µM*,-2.1%,-6.6%
Cc1cc(C)nc(N/C(=N\S(=O)(=O)Cc2ccccc2)Nc2ccccc2Br)n1,-7.4%,-1.0%,u,u,23.6%,-7.5%
O=C(CN1C(=O)NC2(CCCCCC2)C1=O)c1cccs1,-15.6%,51.3%,19.3,2.7%,-0.5%,-0.9%
COc1ccc(NS(=O)(=O)c2ccc(C(=O)N3CCN(Cc4ccccc4)CC3)cc2)cc1,11.2µM*,u,-31.3,u,0.6%,-6.8%
Cc1ccc(-c2csc(NC(=O)c3cccc([N+](=O)[O-])c3)n2)cc1,-7.3%,41.2%,-26.1,60.5%,7.3%,10.1%
CCN(CC)CCN(Cc1cc2cc3c(cc2[nH]c1=O)OCO3)C(=S)NCC1CCCO1 (centres undefined),13.6%,14.7µM*,19.2,-10.9%,0.8%,x
O=C(C(=Cc1ccccc1)CN1CCCCC1)c1ccccc1,2.24µM*,x,-75.7*,x,x,x
Cc1ccc(Nc2ccc(NCc3ccccc3)nn2)cc1C,u,u,-3.6,u,10.1%,1.0%
CCOC(=O)N1CCC(N2C(=O)c3ccc(C(=O)NCc4ccco4)cc3C2=O)CC1,4.3%,11.7µM*,14.4,13.4%,0.7%,u
SMILES,HCV inhibitor,Pf growth 96h,HCMV antiviral,Pf growth 48h,SARS PLpro yeast,Sm TGR inh
Cc1c(Cl)cccc1NC(=O)CSc1nncn1-c1ccccn1,2.0%,3.8%,-7.1,28.9%,0.0%,3.2%
O=C(CN1C(=O)NC2(CCCC2)C1=O)Nc1cccc(-c2nnc3n2CCCCC3)c1,17.6%,7.38µM*,3.2,-5.7%,1.4%,-0.1%
COc1ccc(S(=O)(=O)NCc2ccc(C(=O)O)cc2)cc1,13.7%,u,37.2,-19.4%,0.4%,-4.6%
CCc1ccc(CNC(=O)C2CCC(=O)N2C2CCCCC2)cc1 (centres undefined),16.1%,27.4%,-7.2,x,-7.5%,-23.4%
CC(C)(C)OC(=O)C[C@@H]1C/C=C\C[C@H](CC(=O)N(CCO)Cc2ccccc2)C(=O)NCCOC1=O,-6.2%,x,4.8,x,1.1%,x
COC(=O)c1ccc(CSc2nc3ccccc3c(=O)n2-c2ccc(OC)c(OC)c2)o1,10µM*,x,22.9,8.28µM*,-9.8%,-12.4%
COc1ccc(CNC(=O)CCC(=O)N2CCSc3ccccc32)cc1,x,x,0.0,x,x,6.2%
COc1ccc(CNC(=O)CSc2nnc3c(n2)[nH]c2ccc(OC)cc23)cc1,-3.6%,6.3%,16.6,21.3%,2.9%,-15.6%
O=C1CCCc2cc(S(=O)(=O)N3CCC(C(=O)NCc4ccccc4)CC3)ccc2N1,3.7%,19.1%,0.0,u,-0.8%,-1.3%
CC1=C(C(=O)N(C)C)CC(CC(=O)NCCc2ccccn2)C(=O)N1Cc1ccc(C(C)(C)C)cc1 (centres undefined),x,x,-9.5,x,x,x
Cc1ccc2nc(C)cc(Nc3ccc4c(c3)OCCO4)c2c1,u,-100.3%,-26.6,x,6.3%,2.5%
CN1CCc2c(sc3c2C(=O)NC(c2ccc(-c4ccc(Cl)cc4)o2)N3)C1 (centres undefined),u,-7.1%,41.0,u,-2.0%,u
CCc1ccc(Nc2nc(-c3cc4cccc(OC)c4oc3=O)c(CC)s2)cc1,x,x,u,x,x,23.2%
CCc1ccc2c(CN3CCN(S(=O)(=O)c4ccccc4F)CC3)cc(=O)oc2c1,12.6µM*,x,-2.7,x,-11.2%,x
COC(=O)c1c(N)n(-c2ccc(NC(C)=O)cc2)c2nc3ccccc3nc12,u,x,-66.2*,u,-7.2%,3.0%
CC1CN(C(=O)CCc2cc(C(C)(C)C)c(O)c(C(C)(C)C)c2)CC(C)O1 (centres undefined),u,7.38µM*,-24.8,u,4.8%,5.7%
CCCCC1=CC2=C(c3ccco3)C(=O)C(C)(OC(=O)c3ccc(OC)cc3)C(=O)C2=CN1CCCN(CC)CC (centres undefined),2.5%,14.7µM*,-22.3,u,0.8%,-34.5%
COc1ccc(N(CC(=O)N2CCc3ccccc32)S(=O)(=O)c2c(C)nn(C)c2C)cc1,-11.5%,8.28µM*,-0.4,x,-0.3%,0.5%
O=C(/C=C/Nc1ccccc1)c1ccc(Cl)cc1Cl,-12.8%,271.1%,119.1,257.0%,-4.5%,19.5%
CC(=O)c1ccc(NC(=O)c2cc(C3CC3)nc3c2c(C)nn3-c2ccc(C)cc2)cc1,x,x,29.0,x,x,10.2%
